Shown are actives, neighbours in structure and some others; about 1.3% of the full set was active somewhere.
PREPL inh – human PREPL enzyme inhibition; inhibition, % at 5.96 µM; recombinant PREPL, fluorescence polarization activity-based probe; 320,000 tested, 0.68% active; AID 2751; Q4J6C6; in the data active = inhibition above about 43%;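 also: 0% = enzyme with DMSO and 100% = wells lacking enzyme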
EBNA-1 inh – blocks EBNA-1 binding to DNA. EBNA-1 DNA binding, fluorescence polarization. inhibition, % at 14.8 µM. 300,000 tested, 0.34% active. AID 1950; in the data active = inhibition above about 28%
LYPLA1 inh – counter-screen for PME1 inhibitors: inhibitors of human LYPLA1 | O75608 | recombinant LYPLA1, FP-Rh probe fluorescence polarization | inhibition, % at 5.9 µM | 320,000 tested, 0.16% active;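 active = inhibition above the mean of all tested compounds plus 3 SD, set per campaign, cut at about 14% in these data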;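 also: inhibitors block serine hydrolase probe labeling of LYPLA1 so polarization falls; 0% = enzyme with DMSO and 100% = wells lacking LYPLA1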
Target sequence (O75608 whole entry, looked up): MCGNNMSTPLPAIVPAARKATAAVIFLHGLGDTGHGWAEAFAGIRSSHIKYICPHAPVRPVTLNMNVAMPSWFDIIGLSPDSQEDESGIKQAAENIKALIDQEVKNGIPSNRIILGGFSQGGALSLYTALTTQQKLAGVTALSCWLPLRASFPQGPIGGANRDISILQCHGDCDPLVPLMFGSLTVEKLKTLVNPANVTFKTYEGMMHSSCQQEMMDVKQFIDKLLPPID
ZTA DNA inh – blocks Epstein-Barr virus ZTA, an EBNA-1 counter-screen | P03206 | ZTA-DNA binding, fluorescence polarization | inhibition, % at 11 µM | 320,000 tested, 0.15% active | AID 2234; in the data active = inhibition above about 33%
LYPLA2 inh – blocks human lysophospholipase 2, a PME1 counter-screen; O95372; recombinant LYPLA2, FP-Rh probe fluorescence polarization; inhibition, % at 5.9 µM; 320,000 tested, 0.38% active; AID 2177;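 active = inhibition above the screen-wide mean plus 3 SD, limit set per campaign, cut at about 26% in these data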;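 also: 0% = LYPLA2 with DMSO and 100% = wells lacking LYPLA2 enzyme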
LYPLA1 confirm – LYPLA1 (human) inhibition, confirmation counter-screen | inhibition, % at 5.9 µM | recombinant LYPLA1, FP-Rh probe fluorescence polarization | 480 tested, 69% active | AID 2233 | shares compounds with LYPLA1 inh;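 active = mean inhibition across replicates above the hit cutoff set in the primary screen, cut at about 15% in these data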;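 also: loss of FP-Rh probe labeling of LYPLA1 seen as lower polarization; 0% = LYPLA1 with DMSO and 100% = wells lacking LYPLA1 enzyme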
LYPLA2 conf – counter-screen for PME1 inhibitors: confirmation of human LYPLA2 inhibitors | shares compounds with LYPLA2 inh | recombinant LYPLA2, FP-Rh probe fluorescence polarization | inhibition, % at 5.9 µM | 1,100 tested, 72% active | AID 2232;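 active = mean inhibition across replicates above the hit cutoff set in the primary screen, cut at about 26% in these data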;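 also: blocked labeling of the enzyme by serine hydrolase FP-Rh probe lowers polarization; 0% = enzyme with DMSO and 100% = wells lacking LYPLA2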
The depositor's hits bear a star; . = no result shown.

SMILES	PREPL inh	EBNA-1 inh	LYPLA1 inh	ZTA DNA inh	LYPLA2 inh	LYPLA1 confirm	LYPLA2 conf
COc1ccc(C(=O)NC(=S)Nc2ccc(N3CCN(C(C)=O)CC3)cc2)cc1[N+](=O)[O-]	11	2	55*	-11	70*	63*	75*
Cc1ccc(OCC(=O)Nc2nc(C)c(Cl)cc2Cl)c([N+](=O)[O-])n1	4	.	1	-11	6	.	.
CCCCn1c(NS(=O)(=O)c2ccccc2)c(S(=O)(=O)c2ccc(C)cc2)c2nc3ccccc3nc21	37	18	64*	16	56*	82*	91*
O=C(NCC1CCCO1)c1ccc(-c2ccccc2Cl)o1 (stereo not drawn)	4	-18	6	-23	6	.	.
COc1ccc(/C=N/Nc2nc3ccccc3[nH]2)cc1OC	21	-2	8	1	9	.	.
Cc1ccc(CNC(=O)Cc2ccc(-n3cccc3)cc2)cc1	-2	2	-3	-13	2	.	.
COc1cccc2c1OC1(C)CC2NC(=O)N1c1cccc(C(=O)N2CCN(c3ccccc3)CC2)c1 (stereo not drawn)	10	-3	0	-5	1	.	.
CSc1nsc(/C=C/Nc2ccc(O)cc2C)c1C#N	24	4	22*	-4	30*	-7	-7
CC(=O)c1ccc(N2CCN(C(=O)c3ccc(C(=O)c4ccccc4)cc3)CC2)cc1	17	.	21*	-4	55*	36*	65*
CC(C)(C)OC(=O)NCCCCCc1nnc(SCc2c(F)cccc2Cl)o1	4	-7	25*	-15	40*	41*	44*
Cc1ccc(-c2noc(C3CCCN(C(=O)c4ccc(C(C)(C)C)cc4)C3)n2)o1 (stereo not drawn)	-4	9	20*	5	36*	23*	37*
COC(=O)c1cc(C)nc2c1C(=O)C(=O)C=C2N1CCOCC1	43	-1	72*	57*	79*	91*	93*
Cc1ccc(C(=O)ON=C2CCN(c3ccc([N+](=O)[O-])cc3)CC2)cc1	16	-19	23*	3	55*	28*	47*
C#CCOCCOCCOCCNc1nc(N2CCN(C(=O)CCCCCCCCCCNC(=O)Cn3cc(C[C@@H](C)O)nn3)CC2)nc(N2CCN(C(=O)CCCCCCCCCCNC(=O)[C@@H](CCSC)n3cc(CCO)nn3)CC2)n1	12	5	-16	1	-21	.	.
Cc1cc2nc3ccc(N(C)C)cc3nc2cc1N	23	10	32*	23	33*	19*	24
Cc1cccc(Sc2ccc([N+](=O)[O-])cn2)c1	11	-6	0	-9	29*	.	28*
COc1ccc2nc(SCC(=O)Nc3cc(OC)c(OC)cc3C(=O)O)c(C)cc2c1	-4	10	-3	19	-3	.	.
CCOc1ccc(Nc2nc(-c3sc(N)nc3C)cs2)cc1	18	-6	-5	7	1	.	.
COc1ccc(CC(C)N2CCN(Cc3ccccc3)CC2)cc1OC (stereo not drawn)	9	-6	25*	-4	28*	5	-4
CCOc1ccc(Oc2cc(N)cc([N+](=O)[O-])c2)cc1	1	-3	-4	7	4	.	.
COc1ccc(S(=O)(=O)N2CCN(c3ncccn3)CC2)cc1OC	0	4	-2	8	-12	.	.
O=C(CCN=C1NS(=O)(=O)c2ccccc21)OCc1ccccc1	12	-9	2	-4	-3	.	.
COc1ccc(Cc2nnc(Nc3ccccc3)s2)cc1Br	16	-2	42*	-11	42*	36*	30*
O=C(O)c1cc(Cl)ccc1-c1ccc(/C=C/c2cc(C(F)(F)F)[nH]c(=O)n2)o1	13	43*	18*	53*	31*	0	.
COc1ccc(NC(=O)CCNS(=O)(=O)c2ccc(C)c(C)c2)cc1OC	-1	5	1	4	4	.	.

Bioassay records: PubChem, The Scripps Research Institute Molecular Screening Center
